# Data from PubChem BioAssay (EPA / NIEHS).
# Active and inactive are the calls of the source. How the source made its calls: active means hit-call score of the fitted dose curve at least 0.9, where 1 is the maximum; inactive means score below 0.9.
# Molecular target: Hepatocyte nuclear factor 3-beta (Homo sapiens) (UniProt Q9Y261)
# Test: ATG_FoxA2_CIS: Attagene CIS-FACTORIAL HepG2 Assay for human Forkhead box A2 (FOXA2) (AID 2282942)
# Conditions: HepG2 cis-reporter transcription factor activity, 24 h; actives raise or lower the signal
# Procedure, shortened: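 HepG2 cells transiently transfected with multiple cis-regulated reporter transcription units, dosed for 24 h. Reporter mRNA measured by RT-PCR, 6-FAM labelling, HpaI digestion and capillary electrophoresis; bidirectional fitting against DMSO baseline.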
# Hepatocyte nuclear factor 3-beta (Homo sapiens), sequence (Q9Y261 whole entry, looked up): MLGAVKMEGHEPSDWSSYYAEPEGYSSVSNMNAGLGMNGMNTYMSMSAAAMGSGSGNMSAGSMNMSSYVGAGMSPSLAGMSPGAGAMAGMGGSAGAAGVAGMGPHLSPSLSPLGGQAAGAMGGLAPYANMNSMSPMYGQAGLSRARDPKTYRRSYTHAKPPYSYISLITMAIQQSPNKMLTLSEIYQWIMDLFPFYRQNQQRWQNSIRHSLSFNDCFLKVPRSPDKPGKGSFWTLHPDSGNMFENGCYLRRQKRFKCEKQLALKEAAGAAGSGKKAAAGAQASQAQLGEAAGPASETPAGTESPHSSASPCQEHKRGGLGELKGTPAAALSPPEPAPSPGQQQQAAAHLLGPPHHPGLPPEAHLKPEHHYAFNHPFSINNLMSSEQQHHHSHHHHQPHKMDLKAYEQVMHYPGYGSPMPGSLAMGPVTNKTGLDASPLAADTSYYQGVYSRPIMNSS
SMILES,outcome,AC50
CO[Si](C)(OC)c1ccccc1,inactive,–
COc1ccc(OC)c(OC)c1,inactive,–
CN(C)CCOCCN(C)C,inactive,–
CCC/C=C/C=O,inactive,–
CC(=O)O[C@]1(C(C)=O)CC[C@H]2[C@@H]3C[C@H](C)C4=CC(=O)CC[C@]4(C)[C@H]3CC[C@@]21C,inactive,–
O=C(O)c1cn(-c2ccc(F)cc2)c2cc(N3CCNCC3)c(F)cc2c1=O,inactive,–
Cc1ccc(C=O)cc1,inactive,–
Cc1cccc(C)c1[N+](=O)[O-],inactive,–
CCCCCCCCCCCCOCCO,–,47.6 µM (active)
Clc1sc(Cl)c(Cl)c1Cl,inactive,–
NC(N)=NC(=O)c1nc(Cl)c(N)nc1N,inactive,–
O=c1[nH]c(=O)n([C@H]2CCCO2)cc1F,inactive,–
CCC(O)CO (stereo unspecified),inactive,–
CO[Si](CCCn1c(=O)n(CCC[Si](OC)(OC)OC)c(=O)n(CCC[Si](OC)(OC)OC)c1=O)(OC)OC,inactive,–
Nc1cc(N)cc(C(=O)O)c1,inactive,–
CCCC(=O)OCCC(C)CCC=C(C)C (stereo unspecified),inactive,–
O=C(O)c1cccc(C(F)(F)F)c1,inactive,–

SMILES,outcome,AC50
CC[Si](OC(C)=O)(OC(C)=O)OC(C)=O,inactive,–
O=S(=O)(O)NC1CCCCC1,inactive,–
CCCCCCCCC=O,inactive,–
CCCCOCCOCCSC#N,inactive,–
CCCCCCCCCCCCSC,inactive,–
CN1[C@@H]2CC(OC(=O)[C@H](CO)c3ccccc3)C[C@H]1[C@@H]1O[C@@H]12 (stereo partly specified),inactive,–
O=C(O)C[C@H](O)C[C@H](O)/C=C/c1c(C2CC2)nc2ccccc2c1-c1ccc(F)cc1,inactive,–
CCn1c2ccccc2c2cc(N)ccc21,inactive,–
COc1cccc(OC)c1,inactive,–
CCC(=O)OCc1ccccc1,inactive,–
CC(C)C1CCC(O)CC1 (stereo unspecified),inactive,–
CC(=O)O[C@H](CC(=O)[O-])C[N+](C)(C)C,inactive,–
C=C(C)C(=O)OCCOC(=O)CC(C)=O,inactive,–
O=C=NC1CCC(CC2CCC(N=C=O)CC2)CC1 (stereo unspecified),inactive,–
O=c1cc(-c2ccccc2)oc2cc(O)cc(O)c12,inactive,–
O=c1[nH]nnc2ccccc12,inactive,–
OCCOc1cccc(OCCO)c1,inactive,–

# Tested on: not listed separately
# Test: ATG_FoxO_CIS: Attagene CIS-FACTORIAL HepG2 Assay for human Forkhead box O (FoxO) (AID 2282943)
# Conditions: HepG2 Attagene cis-reporter, FoxO element, mRNA; actives raise or lower the signal
# Procedure, shortened: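 Endogenous transcription factor activity read from multiplexed cis-promoter reporter transcripts in transiently transfected HepG2, 24 h after dosing. Reporter RNA measured via RT-PCR plus capillary electrophoresis of FAM-labeled products; gain or loss relative to DMSO.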
SMILES,outcome,AC50
CO[Si](C)(OC)c1ccccc1,inactive,–
COc1ccc(OC)c(OC)c1,inactive,–
CN(C)CCOCCN(C)C,inactive,–
CCC/C=C/C=O,inactive,–
CCc1ccc(C=O)cc1,inactive,–
O=C(O)c1cn(-c2ccc(F)cc2)c2cc(N3CCNCC3)c(F)cc2c1=O,inactive,–
c1ccc2c(c1)c1cccc3ccc4cccc2c4c31,inactive,–
Cc1cccc(C)c1[N+](=O)[O-],inactive,–
COc1nc(C)nc(N)n1,inactive,–
CCCCCCCCCCCCOCCO,–,56.6 µM (active)
Clc1sc(Cl)c(Cl)c1Cl,inactive,–
NC(N)=NC(=O)c1nc(Cl)c(N)nc1N,inactive,–
O=c1[nH]c(=O)n([C@H]2CCCO2)cc1F,inactive,–
CCC(O)CO (stereo unspecified),inactive,–
CO[Si](CCCn1c(=O)n(CCC[Si](OC)(OC)OC)c(=O)n(CCC[Si](OC)(OC)OC)c1=O)(OC)OC,inactive,–
Nc1cc(N)cc(C(=O)O)c1,inactive,–
CCCC(=O)OCCC(C)CCC=C(C)C (stereo unspecified),inactive,–

SMILES,outcome,AC50
CC[Si](OC(C)=O)(OC(C)=O)OC(C)=O,inactive,–
O=S(=O)(O)NC1CCCCC1,inactive,–
CCCCCCCCC=O,inactive,–
CCCCOCCOCCSC#N,inactive,–
CCCCCCCCCCCCSC,inactive,–
CN1[C@@H]2CC(OC(=O)[C@H](CO)c3ccccc3)C[C@H]1[C@@H]1O[C@@H]12 (stereo partly specified),inactive,–
O=C(O)C[C@H](O)C[C@H](O)/C=C/c1c(C2CC2)nc2ccccc2c1-c1ccc(F)cc1,inactive,–
CCn1c2ccccc2c2cc(N)ccc21,inactive,–
COc1cccc(OC)c1,inactive,–
CCC(=O)OCc1ccccc1,inactive,–
O=[N+]([O-])c1ccc(C=Cc2ccc([N+](=O)[O-])cc2S(=O)(=O)O)c(S(=O)(=O)O)c1,inactive,–
CC(C)C1CCC(O)CC1 (stereo unspecified),inactive,–
CC(=O)O[C@H](CC(=O)[O-])C[N+](C)(C)C,inactive,–
O=C=NC1CCC(CC2CCC(N=C=O)CC2)CC1 (stereo unspecified),inactive,–
O=c1cc(-c2ccccc2)oc2cc(O)cc(O)c12,inactive,–
O=c1[nH]nnc2ccccc12,inactive,–
OCCOc1cccc(OCCO)c1,inactive,–

# Tested on: not listed separately
# Test: ATG_GATA_CIS: Attagene CIS-FACTORIAL HepG2 Assay for human GATA Binding Protein (AID 2282944)
# Conditions: HepG2 GATA cis-element reporter, Attagene multiplex mRNA; actives raise or lower the signal
# Procedure, shortened: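 Reporter transcripts from a GATA cis-regulated unit, among multiplexed reporters in transfected HepG2 cells, were measured by RT-PCR with capillary electrophoresis after 24 h dosing. Induction or loss scored relative to DMSO.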
row,SMILES,outcome
1,CO[Si](C)(OC)c1ccccc1,inactive
2,COc1ccc(OC)c(OC)c1,inactive
3,CN(C)CCOCCN(C)C,inactive
4,CCC/C=C/C=O,inactive
5,CC(=O)O[C@]1(C(C)=O)CC[C@H]2[C@@H]3C[C@H](C)C4=CC(=O)CC[C@]4(C)[C@H]3CC[C@@]21C,inactive
6,CCc1ccc(C=O)cc1,inactive
7,O=C(O)c1cn(-c2ccc(F)cc2)c2cc(N3CCNCC3)c(F)cc2c1=O,inactive
8,c1ccc2c(c1)c1cccc3ccc4cccc2c4c31,inactive
9,Cc1ccc(C=O)cc1,inactive
10,Cc1cccc(C)c1[N+](=O)[O-],inactive
11,COc1nc(C)nc(N)n1,inactive
12,CCCCCCCCCCCCOCCO,inactive
13,Clc1sc(Cl)c(Cl)c1Cl,inactive
14,NC(N)=NC(=O)c1nc(Cl)c(N)nc1N,inactive
15,O=c1[nH]c(=O)n([C@H]2CCCO2)cc1F,inactive
16,CCC(O)CO (stereo unspecified),inactive
17,CO[Si](CCCn1c(=O)n(CCC[Si](OC)(OC)OC)c(=O)n(CCC[Si](OC)(OC)OC)c1=O)(OC)OC,inactive
18,Nc1cc(N)cc(C(=O)O)c1,inactive
19,CCCC(=O)OCCC(C)CCC=C(C)C (stereo unspecified),inactive

row,SMILES,outcome
1,O=C(O)c1cccc(C(F)(F)F)c1,inactive
2,CC[Si](OC(C)=O)(OC(C)=O)OC(C)=O,inactive
3,O=S(=O)(O)NC1CCCCC1,inactive
4,CCCCCCCCC=O,inactive
5,CCCCOCCOCCSC#N,inactive
6,CCCCCCCCCCCCSC,inactive
7,CN1[C@@H]2CC(OC(=O)[C@H](CO)c3ccccc3)C[C@H]1[C@@H]1O[C@@H]12 (stereo partly specified),inactive
8,O=C(O)C[C@H](O)C[C@H](O)/C=C/c1c(C2CC2)nc2ccccc2c1-c1ccc(F)cc1,inactive
9,CCn1c2ccccc2c2cc(N)ccc21,inactive
10,COc1cccc(OC)c1,inactive
11,CCC(=O)OCc1ccccc1,inactive
12,O=[N+]([O-])c1ccc(C=Cc2ccc([N+](=O)[O-])cc2S(=O)(=O)O)c(S(=O)(=O)O)c1,inactive
13,CC(C)C1CCC(O)CC1 (stereo unspecified),inactive
14,CC(=O)O[C@H](CC(=O)[O-])C[N+](C)(C)C,inactive
15,C=C(C)C(=O)OCCOC(=O)CC(C)=O,inactive
16,O=C=NC1CCC(CC2CCC(N=C=O)CC2)CC1 (stereo unspecified),inactive
17,O=c1cc(-c2ccccc2)oc2cc(O)cc(O)c12,inactive
18,O=c1[nH]nnc2ccccc12,inactive
19,OCCOc1cccc(OCCO)c1,inactive
